# Data taken from the supplement of paper PMC12494721.
# Structures can show the parent of a compound that is named as a salt.
# What was measured:
# Conditions in all cases: incubation time: 27 h, anaerobic, 37 °C;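 for the amine columns active = adjusted P below 0.05 in both replicates with a change the same way and a mean fold change under 0.8 or over 1.25; inactive = the rest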
# [1] = system: Clostridium sporogenes DSM 1664; test: growth (OD595) fold change vs plate DMSO controls (fold change (ratio)); higher = more growth
# How it was run: (§1)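 Growth is expressed as the fold change relative to the median of the DMSO control wells on each plate. Cultures in mGAM were grown anaerobically in 96-well plates for 27 h at 37 °C, shaken, and read at 595 nm. Readings were blank-subtracted, corrected for compound background with 20 µM compound solutions in water, and converted to OD with a calibration factor of 5. Fold changes above 1.5 were set to NA, and each value is the mean of 2 biological replicates.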
# Escherichia coli IAI1 [2] = test: as above
# How it was run: as §1
# [3] = system: Klebsiella aerogenes DSM 30053; test: as above
# How it was run: as §1
# [4] = system: Ruminococcus gnavus DSM 108212; test: as above
# How it was run: as §1
# [5] = system: Klebsiella aerogenes DSM 30053; test: fold change of Histamine concentration vs plate DMSO controls (fold change (ratio)); higher = more amine produced, active = hit call of the paper (significant change in both replicates, either direction)
# How it was run: (§2)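 Anaerobic mGAM cultures of four gut bacterial strains were grown at 37 °C for 27 h in 80 µL wells, starting at OD 0.1 before 1:1 dilution. Compounds were at 20 µM final (sweeteners 50 µM). Whole cultures were extracted with cold acetonitrile/methanol containing 0.1% formic acid and centrifuged. Amines were quantified by LC–triple-quadrupole MS (dynamic MRM) against external calibration curves and drift-corrected within batch. Each value is the fold change versus plate DMSO controls, averaged over 2 biological replicates.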
# [6] = system: Clostridium sporogenes DSM 1664; test: fold change of Tryptamine concentration vs plate DMSO controls (fold change (ratio)); higher = more amine produced, active = hit call of the paper (significant change in both replicates, either direction)
# How it was run: as §2
# [7] = system: Ruminococcus gnavus DSM 108212; test: as above
# How it was run: as §2
# Escherichia coli IAI1 [8] = test: fold change of Putrescine concentration vs plate DMSO controls (fold change (ratio)); higher = more amine produced, active = hit call of the paper (significant change in both replicates, either direction)
# How it was run: as §2
# [9] = system: Klebsiella aerogenes DSM 30053; test: as above
# How it was run: as §2
# Escherichia coli IAI1 [10] = test: fold change of Cadaverine concentration vs plate DMSO controls (fold change (ratio)); higher = more amine produced, active = hit call of the paper (significant change in both replicates, either direction)
# How it was run: as §2
# [11] = system: Klebsiella aerogenes DSM 30053; test: as above
# How it was run: as §2
# [12] = system: Ruminococcus gnavus DSM 108212; test: fold change of 2-Phenylethylamine concentration vs plate DMSO controls (fold change (ratio)); higher = more amine produced, active = hit call of the paper (significant change in both replicates, either direction)
# How it was run: as §2
Structure (SMILES),growth [1],growth (Escherichia coli IAI1 [2]),growth [3],growth [4],fold change of Histamine concentration [5],fold change of Tryptamine concentration [6],fold change of Tryptamine concentration [7],fold change of Putrescine concentration (Escherichia coli IAI1 [8]),fold change of Putrescine concentration [9],fold change of Cadaverine concentration (Escherichia coli IAI1 [10]),fold change of Cadaverine concentration [11],fold change of 2-Phenylethylamine concentration [12]
COc1c(O[C@@H]2O[C@H](CO)[C@@H](O)[C@H](O)[C@H]2O)cc2c(c1OC)-c1ccc(SC)c(=O)cc1[C@@H](NC(C)=O)CC2 [Thiocolchicoside] (20 µM),0.996,1,0.975,0.686,1.1 (inactive),1.01 (inactive),1.02 (inactive),1.01 (inactive),1.02 (inactive),1 (inactive),0.991 (inactive),1.01 (inactive)
CC(C)(CO)[C@@H](O)C(=O)NCCC(=O)NCCSSCCNC(=O)CCNC(=O)[C@H](O)C(C)(C)CO [D-Pantethine] (20 µM),1.09,0.976,1.02,0.955,0.976 (inactive),1.03 (inactive),0.986 (inactive),1 (inactive),1.03 (inactive),1.03 (inactive),1 (inactive),1.02 (inactive)
Cc1ccc(C)c(OCCCC(C)(C)C(=O)O)c1 [Gemfibrozil] (20 µM),1.11,1.01,1.07,0.931,1.02 (inactive),1.01 (inactive),1.05 (inactive),0.995 (inactive),1.02 (inactive),0.968 (inactive),0.994 (inactive),1.03 (inactive)
C[C@]12C=CC(=O)C=C1CC[C@@H]1[C@@H]2[C@@H](O)C[C@@]2(C)[C@H]1CC[C@]2(O)C(=O)CO [Prednisolone] (20 µM),0.973,0.997,1,0.987,1.02 (inactive),1.03 (inactive),0.942 (inactive),0.997 (inactive),1 (inactive),0.997 (inactive),1 (inactive),0.815 (inactive)
CCCCCCCN(CC)CCCC(O)c1ccc(NS(C)(=O)=O)cc1 (configuration not stated) [Ibutilide fumarate] (20 µM),1.13,1.12,1.09,1.08,0.925 (inactive),0.904 (inactive),0.952 (inactive),1.03 (inactive),0.989 (inactive),1.02 (inactive),1.01 (inactive),0.903 (inactive)
CCOC(=O)[C@H](CCc1ccccc1)N[C@H]1CCc2ccccc2N(CC(=O)O)C1=O [Benazepril hydrochloride] (20 µM),1.03,1,1,1.02,1 (inactive),1.06 (inactive),1.02 (inactive),0.997 (inactive),0.981 (inactive),0.989 (inactive),1.02 (inactive),1.01 (inactive)
